# Sampled rows, rich in hits. Any-hit rate of the full collection: about 5.4%.
# Six1-Eya2 blk – qHTS Assay for Inhibitors of the Six1/Eya2 Interaction; Homeobox protein SIX1 (Homo sapiens) + Protein phosphatase EYA2 (Homo sapiens), …; AlphaScreen GST-Six1/His-Eya2 binding, biochemical; stronger effect = lower value; activity change, % (concentration not given with the values); actives 0.56% (n = 360,000); AID 651725, 2012; in the data active = activity change below about -65%; inconclusive = mostly about -30% to -63%; also: % is scaled to controls: 0 for no effect and ±100 for the full control effect
#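 Compounds are tested against tagged Six1 and Eya2 proteins bridged by glutathione donor and nickel acceptor beads; after a one-hour incubation at 37 °C without light, AlphaScreen emission is recorded.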
# CtBP-E1A inh – qHTS Assay for Inhibitors of the CtBP/E1A Interaction; AlphaScreen GST-E1A/His-CtBP binding, 1536-well; stronger effect = lower value; activity change, % (concentration not given with the values); actives 0.49% (n = 340,000); AID 651724, 2012; in the data active = activity change below about -65%; inconclusive = mostly about -30% to -63%; also: % is scaled to controls: 0 for no effect and ±100 for the full control effect
#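 AlphaScreen with 125 nM GST-E1A and 125 nM His-CtBP (5X stocks) in Tris pH 8.0, 300 mM NaCl, BSA, Tween 20, TCEP. Compounds preincubated 2 h at 37 deg C, then glutathione donor/nickel acceptor beads added for 1 h at 37 deg C in dark.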
# RORgamma inh – qHTS for inhibitors of ROR gamma transcriptional activity | Drosophila S2 Gal4-RORgamma UAS-luciferase reporter, 20 h | actives 5.4% (n = 310,000) | Potency, µM (top dose mostly 53.6 µM), without a hit: top-dose activity change, negative = inhibition, hits mostly inhibitors | Nuclear receptor ROR-gamma (Mus musculus), P51450; also: potency is read from the fitted curve at half-maximal effect; % is scaled to controls: 0 for no effect and ±100 for the full control effect; nearly all actives have a fitted effect of over 60% in size
# Target sequence (P51450 whole entry, looked up, the tested form may be a part): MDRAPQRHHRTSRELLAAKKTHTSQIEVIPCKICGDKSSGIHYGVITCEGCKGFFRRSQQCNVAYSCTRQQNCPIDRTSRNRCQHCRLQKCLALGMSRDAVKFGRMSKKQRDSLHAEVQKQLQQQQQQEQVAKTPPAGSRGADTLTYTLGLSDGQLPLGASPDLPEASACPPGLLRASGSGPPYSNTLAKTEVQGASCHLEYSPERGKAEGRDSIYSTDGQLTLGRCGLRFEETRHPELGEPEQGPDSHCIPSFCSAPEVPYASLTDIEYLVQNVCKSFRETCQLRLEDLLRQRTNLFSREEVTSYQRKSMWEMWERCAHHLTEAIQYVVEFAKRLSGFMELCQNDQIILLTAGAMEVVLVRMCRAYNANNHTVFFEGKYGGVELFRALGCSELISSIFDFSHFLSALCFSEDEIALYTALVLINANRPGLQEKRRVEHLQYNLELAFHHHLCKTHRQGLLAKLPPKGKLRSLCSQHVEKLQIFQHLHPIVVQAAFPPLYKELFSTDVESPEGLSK
#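 Schneider cells (Drosophila), stable Gal4 DBD–ROR gamma + UAS-luc; 1 hr cmpd preincubation; Cu2+ induction 700 uM final; 20 hr ambient; luminescence.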
# VP16 counter – VP16 counterscreen qHTS for inhibitors of ROR gamma transcriptional activity. Drosophila S2 Gal4-VP16 UAS-luciferase, luminescence, 20 h. Potency, µM (doses to about 53.6 µM), for inactives: top-dose activity, negative = inhibition, usual class: inhibitors. actives 3.5% (n = 310,000). AID 2546, 2010;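 also: Gal4-VP16 expression switched on by copper sulfate through the metallothionein promoter; potency is read from the fitted curve at half-maximal effect; % is scaled to controls: 0 for no effect and ±100 for the full control effect; nearly all actives have a fitted effect of over 50% in size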
# p53 reactivation – qHTS assay for re-activators of p53 using a Luc reporter. H1299 p53-A138V BP100-luciferase reporter, luminescence, 24 h. actives 0.063% (n = 320,000). Potency, µM (titrated, usually from 92.2 µM), without a hit: at the highest dose activity change, positive = activation, hits mostly activators. AID 504706, 2011; also: potency is read from the fitted curve at half-maximal effect; % of control where 0% means no effect; nearly all actives have a fitted effect of over 45% in size
#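 p53-null H1299 cells stably carrying temperature-sensitive p53-A138V and a BP100-luciferase reporter were pinned with compounds (4-point, 1:5 series) and held 24 hrs at 37 deg C. Luminescence was read 10 min after detection reagent.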
# An asterisk follows results filed as active; ? = inconclusive; / = not tested or not shown; [ ] = another dose, or the depositor's remark. Unless noted, calls follow the shape of the dose curve; as a rule, active = well fitted curve in the direction sought with a large enough effect; inconclusive = small, poorly fitted or top-dose-only effect, or another doubt; inactive = no such curve, though single readings can be large; an effect the other way counts as inactive or inconclusive.
SMILES,Six1-Eya2 blk,CtBP-E1A inh,RORgamma inh,VP16 counter,p53 reactivation
COc1ccc(CNC(=S)Nc2ccccc2F)cc1,2,-5,?,18µM*,?
Cc1ccc(-n2[nH]c(C)c(/C=N/NC(=O)c3ccc(O)cc3O)c2=O)cc1,?,?,2.5µM*,7.1µM*,?
COc1ccc(/C=N/Nc2ncnc3sc4c(c23)CCCC4)cc1OC,?,-16,3.2µM*,4µM*,4%
Fc1ccc2nc(Nc3nc4c(F)cccc4s3)sc2c1,7,-2,2µM*,5.6µM*,?
O=C(Nc1ccc(F)cc1)C(c1cc2ccccc2o1)N1CCN(CC(=O)N2CCCC2)CC1 (configuration not stated),-9,-1,/,/,/
CC(C)c1ccc(C(=O)NC(=S)Nc2ccc3[nH]c(=O)[nH]c3c2)cc1,-6,-8,29%,-16%,-1%
COC(=O)c1nn(C23CC4CC(CC(C4)C2)C3)c2c1C(=O)N(c1ccc(Br)cc1)C2=O,4,2,-13%,5.6µM*,6%
NC(=O)c1ccc(N=Nc2c(-c3ccccc3)[nH]n(-c3ccccc3)c2=O)cc1,/,/,6%,7%,-5%
Cc1cccc(-n2cc(CN3CCN(Cc4nccn4C)CC3)c(-c3cccc(F)c3)n2)c1,1,/,11µM*,?,6%
O=C(Nc1ccc2c(c1)OCO2)c1cc(-c2cccc(O)c2)on1,-15,2,7.1µM*,14µM*,?
Cc1cccc(-n2ccnc2CN2CCC(CO)(Cc3ccccc3)CC2)c1,2,8,16µM*,-4%,-5%
O=C(N[C@@H](Cc1ccccc1)C(=O)OCc1ccccc1)c1nc[nH]c1C(=O)N1CCN(c2ccccc2)CC1,-17,-9,10µM*,?,-12%
O=[N+]([O-])c1ccc(Sc2ncccn2)c([N+](=O)[O-])c1,-11,-7,7.9µM*,?,-14%
CCN1C(=O)[C@H]2[C@@H](c3ccc(OC)cc3)N[C@]3(CCCN(Cc4ccc(F)cc4)C3=O)[C@H]2C1=O,9,5,/,/,/
FC(F)(F)c1cccc(-c2nnc3ccc(C(F)(F)F)cn23)c1,5,2,10µM*,-4%,-4%
Cc1cccc(CN2CCC(C(=O)Nc3ccc(-n4nc(C)cc4C)cc3)CC2)n1,-4,4,-35%,-12%,-6%
C=CCn1c(SCC(=O)N2CCCCC2)nnc1-c1ccncc1,5,2,6%,-8%,0%
Cc1ccc(OCCC(=O)OCC(=O)NC2CCS(=O)(=O)C2)cc1 (configuration not stated),9,3,/,/,2%
FC(F)(F)c1ccccc1-c1nc(NCc2cccs2)c2ccccc2n1,/,/,27%,2%,/
CC1(O)C(=O)C=C2C=C3CCCN3C=C2C1=O (configuration not stated),/,/,3%[10 µM],0%[10 µM],/
COC(=O)c1c(-c2ccc(C)cc2)csc1NC(=S)NC(=O)c1cc(OC)cc(OC)c1,-2,-15,2.8µM*,8.9µM*,5%
Cc1ccc(S(=O)(=O)NCCc2nnc3ccc(N4CCOCC4)nn23)cc1,-8,5,/,/,/
Cc1ccc(S(=O)(=O)NCl)cc1,/,/,0%,-3%,/
CC(C)(C)c1csc(NNC(=O)c2ccc(Cl)cc2)n1,23,-21,0.45µM*,7.1µM*,?
Cc1ccc(Cn2c(O)c(N=O)c3ccccc32)cc1,-4,-6,-23%,?,7%
SMILES,Six1-Eya2 blk,CtBP-E1A inh,RORgamma inh,VP16 counter,p53 reactivation
O=c1[nH]cnc(O)c1C(c1ccc([N+](=O)[O-])cc1)c1c(O)nc[nH]c1=O,-2,/,12%[1.91 µM],7%,4%
Cc1cc(N2CCOCC2)nc2ccc(NC(=S)N3CCN(c4ccccc4)CC3)cc12,-19,-27,?,8%,7%
S=C(N/N=C1\CCc2ccccc21)NC1CCCCC1,0,/,1µM*,5.6µM*,?
C[C@H](O)[C@@H]1CN2CCc3c([nH]c4ccccc34)[C@@H]2C[C@@H]1N(C)C(=O)NC1CCCCC1,-11,0,/,/,/
COc1ccc(O)c(/C=N/NC(=O)c2c(C)nnn2-c2nonc2N)c1,-3,-11,11µM*,?,-2%
O=C(CCCN1C(=O)/C(=C\c2ccccc2)SC1=S)Nc1cccc(C(=O)O)c1,-17,-17,0%,-26%,-7%
COc1cc(/C=N/NC(=S)NC2CC3CC2C2C=CCC32)ccc1O (configuration not stated),-12,-12,1.6µM*,4.5µM*,27%
CC(=O)c1c(C)n(CCO)c2ccc(O)cc12,2,-1,2%,-1%,0%
CCc1[nH]c(=O)[nH]c1C(C)S(=O)(=O)c1ccc(C)cc1 (configuration not stated),0,9,14µM*,?,0%
O=S(=O)(c1ccccc1)[C@@]1(c2ccc(Br)cc2)C[C@@H]2ON=C(c3ccccc3)[C@@H]2C1,-7,0,/,/,5%
O=C(CCc1nnc(COc2ccccc2)o1)NCc1ccccc1C(F)(F)F,3,-1,26%,25%,5%
NS(=O)(=O)c1ccc(NC(=S)N2CCc3ccccc32)cc1,-2,-2,8%,5%,8%
O=C(c1cc(COc2ccc(F)c(F)c2)on1)N1CCN(C2CCCCC2)C(=O)C1,3,/,?,-5%,3%
COc1cc(/C=C(\C#N)C(=O)NC(C)C)ccc1OCc1ccc(C(=O)O)cc1,-1,-73*,-26%,26%,2%
O=C1c2ccccc2NC(c2ccc(-c3ccc(Br)cc3)o2)N1O (configuration not stated),-9,0,7.1µM*,?,?
CCNc1sc(C(=O)c2cccs2)c(N)c1-c1nc2ccccc2s1,-14,-10,?,7.9µM*,25%
CCOC(=O)c1ccc(Nc2nc(C(=O)OCC)nc3ccccc23)cc1,-79*,-90*,-30%,-27%,-2%
N/C(=N\NS(=O)(=O)c1ccccc1C(F)(F)F)c1ccccn1,-6,/,-1%,16%,-1%
CCn1c(=S)sc2c(=O)n(CC(=O)Nc3ccc(C(C)=O)cc3)c(C)nc21,3,6,-7%,1%,-1%
COc1ccc(S(=O)(=O)N2CCC(C(=O)NCCCc3ccccc3)CC2)cc1,4,0,1%,-1%,1%
COc1ccc(OCc2ccc(/C=N\NC(=O)c3sccc3C)o2)cc1,-18,?,11µM*,?,10%
O=S1(=O)C2CC3C=CC2(O3)C(O)C(Cc2ccccc2)N1Cc1cccc(C(F)(F)F)c1 (configuration not stated),/,/,12%,-14%,/
O=c1c2cc3c(nc2[nH]c(=S)n1-c1ccccc1)CCCC3,6,5,2.5µM*,?,2%
Cc1ccc2oc(Nc3nc(-c4ccccc4)cc(=O)[nH]3)nc2c1,-2,1,2.8µM*,-14%,14%
Nc1nc(=S)c2ncn(C3CCCC3)c2[nH]1,-17,-10,?,0%,17%
